Data: publication PMC5892938, “SARNAclust: Semi-automatic detection of RNA protein binding motifs from immunoprecipitation data”
Over roughly 11,000 sequences, “log2 fold change” has its median near 0.00022; the highest 2% begin near 0.34. The list shows a part of the results.

What follows are sequences tested against GST-SBP-SLBP (stem-loop binding protein) (Homo sapiens, UniProt Q14493 1-270) (assay: targeted RNA Bind-n-Seq; RBNS binding buffer: 25 mM Tris pH 7.5, 150 mM KCl, 3 mM MgCl2, 0.1% Tween, 0.5 mg/mL BSA, 1 mM DTT; 27 nM protein, 750 pM RNA pool; temperature not stated; high values mean tight binding). Details: protein: recombinant; tags: N-terminal GST and SBP (pGEX6P1-SBP); structured_RNA.
Procedure, shortened: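 The protein, carrying a GST-SBP tag, was produced in Rosetta(DE3) pLysS E. coli, purified on glutathione, and mixed at 27 nM with 750 pM of a designed RNA oligo pool made by T7 transcription in RBNS binding buffer. RNA that bound was reverse transcribed using a barcoded primer of 10 nucleotides, amplified by PCR and sequenced on a MiSeq with 200-cycle paired-end reads. FLASH joined the reads, HISAT2 aligned them, and they were collapsed by barcode before the binding signal was taken as the DEseq binary-logarithm fold change of read counts for each sequence.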

Sequence | binding signal [log2 fold change]
GGUCACGUCUCAAUCAACUCCUCGGAGGGGGGGAAAACCCCUUUACCCUCACAUUCAACAGCUCGCAGUCAAG | 0.424 ± 0.434
GGUCACGUCUCAAUCAACUCUCCAGAGGGGGGGAAAACCCCUUUACCCUCACAUUCAACAGCUCGCAGUCAAG | 0.328 ± 0.444
GGUCACGUCUCAAUCAACUCCUCGGAGGGGGGGAAAACCCCUUUACCCUCAUAUUCAACAGCUCGCAGUCAAG | 0.374 ± 0.433
GGUCACGUCUCAAUCAACUCCCCAGAGGGGGGGAAAACCCCUUUGCCCUCAAUAUCAACAGCUCGCAGUCAAG | 0.552 ± 0.441
GGUCACGUCUCAAUCAACUCCUCAGAGGGGGGGAAAACCCCUUUGCCCUCCAAAUCAACAGCUCGCAGUCAAG | 0.317 ± 0.412
GGUCACGUCUCAAUCAACUCUCCAGAGGGGGGGAAAACCCCUUUGCCCUCCACAUCAACAGCUCGCAGUCAAG | 0.318 ± 0.411
GGUCACGUCUCAAUCAACUCAUCAGAGGGGGGGAAAACCCCUUUGCCCUCCACAUCAACAGCUCGCAGUCAAG | 0.401 ± 0.446
GGUCACGUCUCAAUCAACUCCACAGAGGGGGGGAAAACCCCUUUGCCCUCCAUAUCAACAGCUCGCAGUCAAG | 0.437 ± 0.447
GGUCACGUCUCAAUCAACUCAGAAGAGGGGGGGAAAACCCCUUUGCCCUCCAUAUCAACAGCUCGCAGUCAAG | 0.327 ± 0.401
GGUCACGUCUCAAUCAACUCAUUUCCCAGGGAAAGCCCUGGUAAUCUCAACAGCUCGCAGUCAAG | 0.334 ± 0.275
GGUCACGUCUCAAUCAACUCAUCCCCCAGGGAAAGCCCUGGCUUACUCAACAGCUCGCAGUCAAG | 0.352 ± 0.269
GGUCACGUCUCAAUCAACUCAUUCCCCAGGGAAAGCCCUGGCUUUUUCAACAGCUCGCAGUCAAG | 0.512 ± 0.316
GGUCACGUCUCAAUCAACUCAAUCCCCAGGGAAAUCCCUGGCUUACUCAACAGCUCGCAGUCAAG | 0.371 ± 0.289
GGUCACGUCUCAAUCAACUCUAUCCCCAGGGAAACCCCUGGCUUACUCAACAGCUCGCAGUCAAG | 0.376 ± 0.273
GGUCACGUCUCAAUCAACUCUAUCCCCAGGGAAAGCCCUGGCUUACUCAACAGCUCGCAGUCAAG | 0.3 ± 0.283
GGUCACGUCUCAAUCAACUCAGUCCCCAGGGAAAGCCCUGGCAUAUUCAACAGCUCGCAGUCAAG | 0.34 ± 0.375
GGUCACGUCUCAAUCAACUCUUUUUCCAGGGAAAGCCCUGGCAUGUUCAACAGCUCGCAGUCAAG | 0.337 ± 0.241
GGUCACGUCUCAAUCAACUCAACUCCCAGGGAAAUCCCUGGUUAUCUCAACAGCUCGCAGUCAAG | 0.334 ± 0.284
GGUCACGUCUCAAUCAACUCAAUCCCCAGGGAAAUCCCUGGUUUACUCAACAGCUCGCAGUCAAG | 0.393 ± 0.26
GGUCACGUCUCAAUCAACUCAGUUCCCAGGGAAAGCCCUGGCAUUUUCAACAGCUCGCAGUCAAG | 0.449 ± 0.362

Sequence | binding signal [log2 fold change]
GGUCACGUCUCAAUCAACUCUUUUUCCAGGGAAAGCCCUGGCUAUGUCAACAGCUCGCAGUCAAG | 0.31 ± 0.256
GGUCACGUCUCAAUCAACUCAUCUUCCAGGGAAAGCCCUGGCUUUCUCAACAGCUCGCAGUCAAG | 0.425 ± 0.292
GGUCACGUCUCAAUCAACUCUUCUUCCAGGGAAAGCCCUGGCUAUUUCAACAGCUCGCAGUCAAG | 0.333 ± 0.251
GGUCACGUCUCAAUCAACUCAUCCCCCAGGGAAAUCCCUGGCUUACUCAACAGCUCGCAGUCAAG | 0.468 ± 0.259
GGUCACGUCUCAAUCAACUCUAUCUCCAGGGAAAACCCUGGCUAUUUCAACAGCUCGCAGUCAAG | 0.433 ± 0.244
GGUCACGUCUCAAUCAACUCUAUCUCCAGGGAAAGCCCUGGUUAUCUCAACAGCUCGCAGUCAAG | 0.334 ± 0.307
GGUCACGUCUCAAUCAACUCUAUCUCCAGGGAAACCCCUGGCUAACUCAACAGCUCGCAGUCAAG | 0.366 ± 0.263
GGUCACGUCUCAAUCAACUCUAUCUCCAGGGAAACCCCUGGCAAACUCAACAGCUCGCAGUCAAG | 0.323 ± 0.268
GGUCACGUCUCAAUCAACUCAUCCUCCAGGGAAACCCCUGGCUAUUUCAACAGCUCGCAGUCAAG | 0.363 ± 0.269
GGUCACGUCUCAAUCAACUCAUCCUCCAGGGAAACCCCUGGCUAUCUCAACAGCUCGCAGUCAAG | 0.3 ± 0.279
GGUCACGUCUCAAUCAACUCAAUCUCCAGGGAAAGCCCUGGCUAACUCAACAGCUCGCAGUCAAG | 0.405 ± 0.277
GGUCACGUCUCAAUCAACUCUAUCUCCAGGGAAAGCCCUGGCUUACUCAACAGCUCGCAGUCAAG | 0.329 ± 0.278
GGUCACGUCUCAAUCAACUCAUCUCCCAGGGAAAACCCUGGCUAUCUCAACAGCUCGCAGUCAAG | 0.3 ± 0.284
GGUCACGUCUCAAUCAACUCAUUUUCCAGGGAAAUCCCUGGCAUAUUCAACAGCUCGCAGUCAAG | 0.33 ± 0.202
GGUCACGUCUCAAUCAACUCAUCCUCCAGGGAAAACCCUGGCAUAUUCAACAGCUCGCAGUCAAG | 0.384 ± 0.243
GGUCACGUCUCAAUCAACUCUAUCUCCAGGGAAAACCCUGGCUAACUCAACAGCUCGCAGUCAAG | 0.369 ± 0.3
GGUCACGUCUCAAUCAACUCUAUCCCCAGGGAAAACCCUGGCUAUCUCAACAGCUCGCAGUCAAG | 0.336 ± 0.26
GGUCACGUCUCAAUCAACUCUUAAGAGGGGGGGAAAACCCCUUUGCCCUCACACUCAACAGCUCGCAGUCAAG | 0.323 ± 0.393
GGUCACGUCUCAAUCAACUCUCUAGAGGGGGGGAAAACCCCUUUGCCCUCACUAUCAACAGCUCGCAGUCAAG | 0.386 ± 0.408
